HP1b chromo inh = HTS for Inhibitors of HP1-beta Chromodomain Interactions with Methylated Histone Tails; Chromobox protein homolog 1 (Homo sapiens), P83916; AlphaScreen HP1-beta / biotin-H3K9me3 peptide binding; Potency, µM (highest dose often 114 µM), inactives show top-dose activity change, negative = inhibition, usual class: inhibitors; actives 0.56% (n = 390,000); AID 540317, 2011; also: nearly all actives have a fitted effect of over 70% in size
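HP1-beta protein (50 nM final) preincubated 30 min at room temperature with biotinylated H3(1-18)K9me3 peptide (50 nM) in PBS pH 7.4, 0.01% Tween-20, then compound added for 30 min. AlphaScreen streptavidin donor/nickel chelate acceptor beads (10 ug/mL final), 30 min dark, luminescence read.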
Sfp PPTase inh = qHTS Assay for Inhibitors of Bacillus subtilis Sfp phosphopantetheinyl transferase (PPTase); Biochemical Sfp PPTase activity, qHTS; Potency, µM, for inactives: largest response in the series, negative = inhibition, hits mostly inhibitors; actives 3.5% (n = 310,000); AID 1490, 2009;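 also: the enzyme is Sfp with the accession as filed and its product quenches rhodamine fluorescence; 0% = enzyme reaction without inhibitor and -100% = no enzyme wells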
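Buffer: 50 mM Hepes-Na pH 7.6, 10 mM MgCl2, 0.01% Nonidet P-40, 0.01% BSA. Enzyme 15 nM, pre-exposed to compound 15 min; substrates then added and fluorescence change tracked over 30 min.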
G9a block = qHTS Assay for Inhibitors of Histone Lysine Methyltransferase G9a; actives 8.8% (n = 350,000); Potency, µM (titrated, usually from 102 µM), for inactives: at the highest dose activity, negative = inhibition, actives largely listed as inhibitors; G9a H3K9 monomethylation, AlphaScreen, 2 h; AID 504332, 2011; also: % is scaled to controls: 0 for no effect and ±100 for the full control effect; nearly all actives have a fitted effect of over 75% in size
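G9a (20 nM) was preincubated 15 min with compound, then reacted 2 h at room temperature with 500 nM biotin-H3K9 peptide and 20 µM SAM. Monomethyl-H3K9 detected by AlphaScreen using anti-H3K9me1 antibody.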
BAZ2B inh = qHTS Assay for Inhibitors of BAZ2B. Potency, µM (series often up to 114 µM), for the others: top-dose activity change, negative = inhibition, usual class: inhibitors. AID 504333, 2011. AlphaScreen BAZ2B-H3K14Ac peptide displacement. actives 4.4% (n = 360,000); also: % is scaled to controls: 0 for no effect and ±100 for the full control effect; nearly all actives have a fitted effect of over 60% in size
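Multi-concentration screen (max 110 uM) measuring displacement of acetylated histone H3 peptide from BAZ2B by AlphaScreen, using 50 nM protein, 50 nM peptide and 10 ug/mL streptavidin donor plus Ni-chelate acceptor beads.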
JMJD2A Tudor inh = qHTS Assay for Inhibitors of JMJD2A-Tudor Domain; Lysine-specific demethylase 4A (Homo sapiens), O75164; actives 4.4% (n = 390,000); Potency, µM (series often up to 114 µM), without a hit: at the highest dose activity change, negative = inhibition, most hits filed as inhibitors; AlphaScreen JMJD2A-Tudor / H3K4me3 peptide binding; also: % is scaled to controls: 0 for no effect and ±100 for the full control effect; nearly all actives have a fitted effect of over 50% in size
PLK1 PBD inh = qHTS for Inhibitors of PLK1-PDB (polo-like kinase 1 - polo-box domain): Primary Screen; Plk1 PBD binding of FITC phosphopeptide, fluorescence polarization; actives 2.8% (n = 360,000); Potency, µM, inactives show max response, negative = inhibition, hits mostly inhibitors; AID 720504, 2013; Serine/threonine-protein kinase PLK1 (Homo sapiens), P53350; also: series mostly up to about 57 µM; % is scaled to controls: 0 for no effect and ±100 for the full control effect; nearly all actives have a fitted effect of over 65% in size
Target sequence (P53350 whole entry, looked up, the tested form may be a part): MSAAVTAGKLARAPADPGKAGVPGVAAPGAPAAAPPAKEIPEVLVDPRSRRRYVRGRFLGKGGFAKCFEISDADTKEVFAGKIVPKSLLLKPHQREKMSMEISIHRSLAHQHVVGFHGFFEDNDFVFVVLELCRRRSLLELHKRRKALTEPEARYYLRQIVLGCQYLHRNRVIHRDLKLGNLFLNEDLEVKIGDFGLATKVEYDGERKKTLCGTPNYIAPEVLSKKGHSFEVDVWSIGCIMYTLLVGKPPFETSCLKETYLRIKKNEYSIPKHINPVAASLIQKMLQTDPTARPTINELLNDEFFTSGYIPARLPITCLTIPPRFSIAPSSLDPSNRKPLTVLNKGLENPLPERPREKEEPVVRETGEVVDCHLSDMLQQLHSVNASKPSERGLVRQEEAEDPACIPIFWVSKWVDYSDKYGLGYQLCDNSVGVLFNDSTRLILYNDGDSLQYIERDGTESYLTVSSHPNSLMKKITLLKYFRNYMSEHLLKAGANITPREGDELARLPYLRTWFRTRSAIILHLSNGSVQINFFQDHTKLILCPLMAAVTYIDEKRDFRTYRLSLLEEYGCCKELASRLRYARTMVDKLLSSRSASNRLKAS
Active calls of the source: *; ? = inconclusive; . = no result given; ! = not active in a repeat; [ ] = remark or other dose. A selection: hits, their analogues and other compounds. The true share with any hit is near 12%. Calls follow the shape of the dose curve; as a rule, active = well fitted curve in the direction sought with a large enough effect; inconclusive = small, poorly fitted or top-dose-only effect, or another doubt; inactive = no such curve, though single readings can be large; an effect the other way counts as inactive or inconclusive. Potency is read from the fitted curve at half-maximal effect.

SMILES | HP1b chromo inh | Sfp PPTase inh | G9a block | BAZ2B inh | JMJD2A Tudor inh | PLK1 PBD inh
CN(C)CCn1c(=O)n(Cc2ccccc2)c(=O)c2c3c(sc21)CCCCC3 | ? | -6% | 50µM* | ? | 40µM* | 5%
C=C(C)[C@]12C[C@@H](C)[C@@]34OC(Cc5ccccc5)(O[C@@H]1[C@@H]3C=C(COC(=O)Cc1cc(OC)c(O)cc1I)C[C@]1(O)C(=O)C(C)=C[C@@H]41)O2 | . | 16% | 22%[59 µM] | . | . | .
COc1cccc(NC(=O)CSc2nnc3ccc(-c4ccncc4)nn23)c1 | 40% | . | -4%[2.33 µM] | -2% | -11% | -8%
COc1cccc(/C=N/n2c(C3CCCCC3)n[nH]c2=S)c1O | 16% | 79µM* | 2.5µM* | -32% | 25µM* | -7%
Cc1ccc(C(C)CCN2CCC(n3nccc3NC(=O)c3ccccc3)CC2)o1 (stereo unspecified) | -19% | -23% | 28µM* | -25% | -21% | 1%
COc1ccc(CNCc2ccc3c(c2)OCO3)c(OC)c1OC | ? | -15% | 45µM* | -31% | 0.79µM* | -1%
CCCCNC(=O)C1CCN(c2nc3ccc(C)cc3[nH]2)CC1 | 31%[57 µM] | . | -4%[59 µM] | 3% | 6% | .
COc1ccccc1Nc1c2c(nc3ccc(NC(=O)c4ccc(OC)c(OC)c4)cc13)CCCC2 | -17% | . | 14µM* | ? | ? | .
COc1cc2c(cc1OC)C(c1ccc(-c3ccc(Cl)c(Cl)c3)o1)=NCC2 | ? | 20µM* | 14µM* | ? | 18µM* | -2%
N#Cc1cccc(OC2=NS(=O)(=O)c3ccccc32)c1 | . | . | . | . | 35µM* | .
COc1ccc(S(=O)(=O)Cc2ccc(C(=O)N3CCc4ccccc4C3)o2)cc1 | 48% | -11% | ? | -3% | ? | -5%
CC(C)(C)C(=O)NC(=S)Nc1ccc(Cc2ccncc2)cc1 | -15% | -2% | 35µM* | -35% | ? | -21%
CCOc1cc(CNc2ccccc2)cc(Br)c1OCc1ccc(F)cc1 | 62% | ? | 74%[59 µM] | 0% | 12% | -4%
Cc1ccc(/C=N/NC(=O)CSc2nnc(-c3ccccc3)n2-c2ccc(Cl)cc2)o1 | -11% | -28% | 45µM* | ? | -34% | 3%
O=C1CCC([N+](=O)[O-])C(c2ccccc2C(F)(F)F)N1 (stereo unspecified) | 19% | 9% | 7% | 2% | -3% | 4%
CCOc1ccc(-n2cc(C(=O)NC(C)C)c3cc(OC)c(OC)cc3c2=O)cc1 | -12% | 12% | -40% | 0% | 20µM* | 24µM*
COc1cc(/C=N/NC(=O)NC23CC4CC(CC(C4)C2)C3)ccc1O | 1% | -13% | 56µM* | ? | -33% | 0%
CCC(C)NCCOc1ccc(C)cc1[N+](=O)[O-] (stereo unspecified) | ? | -18% | 11µM* | 40µM* | 0.79µM* | 33%
COc1cc(C(=O)NC(=S)Nc2ccc3c(c2)OCO3)cc(OC)c1OC | -2% | -18% | . | -9% | -30% | -7%
COc1ccccc1NC(=O)/C(C#N)=C/c1cccnc1 | 28% | 9% | -15% | -11% | 8% | -5%
CCCCCCn1c(SCC#N)nc2ccccc2c1=O | 60%[57 µM] | . | . | . | 15%[57.1 µM] | .
COc1cccc(NC(=O)C2(C)CCCN(C(C)C)C2)c1 (stereo unspecified) | . | . | . | . | . | 9%
Cc1ccc(N2CCN(CC3CC=CCC3)CC2)cc1 (stereo unspecified) | ? | -2% | -12%[59 µM] | ? | ? | -9%
O=Cc1ccnc(-c2ccc(OC(=O)c3ccco3)cc2)n1 | 4% | -5% | -4% | -1% | -18% | -4%
CC(NC(=O)C(=O)NCC1CCCO1)c1ccccc1 (stereo unspecified) | 28% | 22% | 2% | -15% | -4%[57.1 µM] | -4%
SMILES | HP1b chromo inh | Sfp PPTase inh | G9a block | BAZ2B inh | JMJD2A Tudor inh | PLK1 PBD inh
CC(=O)c1ccc(NC(=S)Nc2ccc3cn[nH]c3c2)cc1 | -4% | 32µM* | 45µM* | -12% | -31%[57.1 µM] | 30µM*
CN(CCO)c1cc(Sc2nc3ccccc3s2)c2nonc2c1[N+](=O)[O-] | ? | 25µM* | ? | -30%[57.1 µM] | 22µM* | 1.9µM*
CCOc1ccc(N2C(=O)c3[nH]nc(-c4ccc(OC)cc4)c3C2c2cccs2)cc1 (stereo unspecified) | 14% | . | 12%[59 µM] | -33% | -27% | .
Cc1ccc(NC(=O)Cn2c(=O)n(CCCCC(=O)NCCc3ccc(Cl)cc3)c(=O)c3ccccc32)cc1 | 44% | . | -1%[59 µM] | -2% | 0% | .
Oc1ccccc1-c1nc(NC2CCCC2)c2ccccc2n1 | 122% | 4% | -23%[2.33 µM] | 35% | 15% | 2%
CCc1c(C)nc2ccc(Br)cc2c1Cl | 105% | 4% | 67% | 8% | 42% | -3%
CCc1ccccc1NC(=O)CN1CCN(C(=O)CNC(=O)Cc2cccc3ccccc23)CC1 | 40% | . | ? | 0% | -12% | -3%
CNc1ccc(Br)cc(C(=O)/C=C/c2ccc(OC)cc2)c1=O | -9% | ? | 10µM* | 45µM* | -31% | ?
Cc1ccc(Sc2cnc(N)nc2C)cc1 | -21% | 4% | 6% | -10% | ? | 27µM*
Cc1n[nH]c(=S)n1Cc1ccccc1 | 21% | -1% | 35µM* | -15% | ? | -24%
FC(F)(F)c1cc(-c2ccc(Cl)cc2)nc(NCc2cccnc2)n1 | 40% | 79µM* | 34%[12.7 µM] | 12% | 7% | -4%
O=C1C(=O)N(Cc2cccnc2)C(c2ccc(Br)cc2)/C1=C(\O)c1ccc2c(c1)OCCO2 (stereo unspecified) | 18% | 18% | 10%[59 µM] | -14% | -14% | -1%
Cc1ccc2nc3c(c(Nc4ccc(C)c(C)c4)c2c1)CCC3 | 2% | . | -45%[59 µM] | 32µM* | ? | .
COc1cc(/C=N/NC2=NCCCCC2)ccc1O | 38% | 12% | 56µM* | -4% | -4% | 9%
CCCCCOc1ccc(C(=O)CCN2CCOCC2)cc1 | 45% | -6% | 45µM* | 2% | -1% | 30µM*
N[C@@H]1C(O)OC(CO)C(O)C1O (stereo partly specified) | . | 19% | -38%[2.33 µM] | . | . | .
CCN1CCN(C(=O)Cn2ncc3c4ccccc4n(Cc4c(C)cc(C)cc4C)c3c2=O)CC1 | 10% | . | -30%[59 µM] | ? | -31% | .
Cc1ccc(C(=O)NCC(c2ccco2)N2CCc3ccccc32)cc1C (stereo unspecified) | -7% | . | 5%[0.501 µM] | ? | ? | -6%
Cc1cc(C)nc(SCC(=O)NC2=NC(=O)C(C)S2)n1 (stereo unspecified) | -5% | 22µM* | 18µM* | 11% | ? | ?

Screens deposited in PubChem BioAssay by National Center for Advancing Translational Sciences (NCATS).
